Compounds with a hit are over-represented: about 27% of the library has one in this group of screens.
Pyk2 oligo antag: blocks oligomerization of human Pyk2 in cells | Q293 cells, Pyk2 FERM NanoBiT luminescence; active compounds read low | Q14289 | AID 1347419 | z-score (the deposit names both 25 µM and 10 µM) | hit rate 0.83% among 99,000;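 active means Z-score of -3 or lower, scaled per plate to the spread of control and sample wells; inactive means z-score above -3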;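 further: negative z-score means lost luminescence so less FERM oligomerization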
CYP2C19 inhib: inhibitors of human CYP2C19; P33261; CYP2C19 Supersomes, luciferin-H EGE luminescence, 30 min; inhibition, % at 5 µM; hit rate 21% among 96,000; AID 778;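 active means CYP2C19 inhibition above a set limit at 5 µM in the primary screen, cut at about 50% in these data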;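 further: plate controls were negative control wells for no effect and 2.5 mM tranylcypromine positive control for full effect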
CYP2C9 inhib: human CYP2C9 inhibition; P11712; CYP2C9 Supersomes, luciferin-H conversion, luminescence; inhibition, % at 5 µM; hit rate 20% among 96,000;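 active means blocking of liver enzyme CYP2C9 beyond about 50% at 5 µM, limit read from the data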
CYP2C19 activ: cytochrome P450 2C19 (human) activation | 96,000 tested, under 10 active | recombinant CYP2C19, luciferin-H EGE luminescence; active compounds read high; 0 = fully inhibited enzyme, 1 = untreated enzyme | activation factor at 5 µM | P33261;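 active means activation factor of at least 2 at 5 µM in the primary screen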;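 further: 0 = wells with 2.5 mM tranylcypromine and 1 = vehicle-only wells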
Cav32 inh: inhibitors of human Cav3.2 T-type calcium channel; O95180; Cav3.2-expressing cells, Fluo-4 calcium fluorescence FDSS; active compounds read low; B-score at 10 µM; hit rate 4% among 100,000;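 active means single-dose well whose peak fluorescence ratio is a statistical outlier from its plate by either plate-standardised score or position-corrected B-score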
CYP2C9 activ: increases human cytochrome P450 2C9 activity; P11712; recombinant CYP2C9, luciferin-H conversion, luminescence; active compounds read high; factor 1 = untreated enzyme, 0 = blocked; activation factor at 5 µM; hit rate 1.4% among 96,000; AID 1024;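 active means activation factor of 2 or more for CYP2C9 at a 5 µM dose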;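 further: 0 = sulfaphenazole-blocked wells and 1 = vehicle-only wells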
* marks the source's active call; other numbers are inactive results.

Screening COc1ccc(S(=O)(=O)N2CCCN(S(=O)(=O)c3ccc(OC)c(C)c3)CC2)cc1C returned Pyk2 oligo antag -1.47 and Cav32 inh -3.23.
Screening Cc1ccc(NCc2nnc(SCC(=O)NCCc3ccccc3)n2C)cc1 returned Pyk2 oligo antag -0.17, CYP2C19 inhib 24.2, CYP2C9 inhib 18.9, CYP2C19 activ 0.8, Cav32 inh 0.634 and CYP2C9 activ 0.8.
Screening NCCc1nnc(SCc2ccc(F)cc2)o1 returned Pyk2 oligo antag 1.19, CYP2C19 inhib 90.2*, CYP2C9 inhib 74.8*, CYP2C19 activ 0.1, Cav32 inh 0.188 and CYP2C9 activ 0.3.
Cc1nnc(NC(=O)C2CCCCC2)s1 was read as Pyk2 oligo antag -0.01, CYP2C19 inhib 41.4, CYP2C9 inhib 5.0, CYP2C19 activ 0.6, Cav32 inh 0.835 and CYP2C9 activ 0.9.
COc1cc(NS(=O)(=O)N2CCCC2)cc(OC)c1OC was read as Pyk2 oligo antag 0.38, CYP2C19 inhib 31.9, CYP2C9 inhib -17.3, CYP2C19 activ 0.7, Cav32 inh -0.422 and CYP2C9 activ 1.2.
`COc1ccc(C2C(C(=O)N3CCOCC3)CCC(=O)N2c2cc(OC)c(OC)c(OC)c2)cc1` (configuration not stated) gave Pyk2 oligo antag 0.72 and Cav32 inh 0.1.
CC(OC(=O)c1cccs1)C(=O)NCc1ccco1 (configuration not stated) was read as Pyk2 oligo antag -0.66, CYP2C19 inhib 85.8*, CYP2C9 inhib 37.1, CYP2C19 activ 0.1, Cav32 inh 0.0191 and CYP2C9 activ 0.6.
COc1ccc(CCC(C)Nc2ccc(F)cc2)cc1 (configuration not stated) was read as Pyk2 oligo antag 0.39 and Cav32 inh -1.57.
Screening CCCOc1ccccc1Nc1nnc(C)c(=O)[nH]1 returned Pyk2 oligo antag -0.16, CYP2C19 inhib -6.2, CYP2C9 inhib -9.1, CYP2C19 activ 1.1, Cav32 inh 0.295 and CYP2C9 activ 1.1.
`Cc1occc1-c1nnc(SCC(=O)Nc2nccs2)n1Cc1ccco1` gave Pyk2 oligo antag 0.13, CYP2C19 inhib 72.1*, CYP2C9 inhib 54.6*, CYP2C19 activ 0.3, Cav32 inh -0.916 and CYP2C9 activ 0.5.
Screening COc1cccc(CNC(=O)C2CCCN(S(=O)(=O)c3c(C)[nH]c(=O)[nH]c3=O)C2)c1 (configuration not stated) returned Pyk2 oligo antag 0.74, CYP2C19 inhib -2.6, CYP2C9 inhib 2.5, CYP2C19 activ 1, Cav32 inh 0.02 and CYP2C9 activ 1.
`CCOc1cc(/C=N/NC(=O)c2cccc([N+](=O)[O-])c2)ccc1OS(=O)(=O)c1ccccc1` gave Pyk2 oligo antag -1.33, CYP2C19 inhib 57.2*, CYP2C9 inhib 59.1*, CYP2C19 activ 0.4, Cav32 inh -3.32 and CYP2C9 activ 0.4.
Cc1ccccc1C(=O)NC(NCc1ccco1)C(Cl)(Cl)Cl (configuration not stated) was read as Pyk2 oligo antag 0.13, CYP2C19 inhib 18.3, CYP2C9 inhib 13.1, CYP2C19 activ 0.8, Cav32 inh -0.601 and CYP2C9 activ 0.9.
For COCC(C)n1c(C)cc(C(=O)COC(=O)c2c(C)nn(-c3ccccc3)c2C)c1C (configuration not stated) the results were Pyk2 oligo antag -1.05, CYP2C19 inhib 61.8*, CYP2C9 inhib 40.6, CYP2C19 activ 0.4, Cav32 inh -2.31 and CYP2C9 activ 0.6.
For CC1(C)CC(=O)C(C(=S)Nc2ccccc2)=C(NCCN2CCOCC2)C1 the results were Pyk2 oligo antag -0.62, CYP2C19 inhib 11.9, CYP2C9 inhib 1.0, CYP2C19 activ 0.9, Cav32 inh 1.1 and CYP2C9 activ 1.
For CCN1CCN(c2nc3ccccc3nc2C(C#N)C(=O)OCc2ccccc2)CC1 (configuration not stated) the results were Pyk2 oligo antag -0.9, CYP2C19 inhib 82.1*, CYP2C9 inhib 56.7*, CYP2C19 activ 0.2, Cav32 inh 0.517 and CYP2C9 activ 0.4.
Cn1c(=O)c2c(nc(SCC(=O)N3CCc4ccccc43)n2Cc2ccccc2)n(C)c1=O was read as CYP2C19 inhib 3.8, CYP2C9 inhib 1.5, CYP2C19 activ 1 and CYP2C9 activ 1.
For O=C(NCCCCNC(=O)c1c(F)c(F)c(F)c(F)c1F)c1c(F)c(F)c(F)c(F)c1F the results were Pyk2 oligo antag 0.54, CYP2C19 inhib -18.7, CYP2C9 inhib 1.2, CYP2C19 activ 1.2, Cav32 inh 0.162 and CYP2C9 activ 1.
Screening CSc1nc(NCCOCCO)c2sc3nc(-c4ccco4)c4c(c3c2n1)CCC4 returned Pyk2 oligo antag -0.52, CYP2C19 inhib 26.7, CYP2C9 inhib 63.1*, CYP2C19 activ 0.7 and CYP2C9 activ 0.4.
Screening Cc1noc(C)c1COC(=O)c1ccccc1Oc1ccccc1 returned Pyk2 oligo antag -0.22, CYP2C19 inhib 96.3*, CYP2C9 inhib 89.2*, CYP2C19 activ 0, Cav32 inh -2.84 and CYP2C9 activ 0.1.
For CCOC(=O)CSc1nnc(N)s1 the results were Pyk2 oligo antag 0.59, CYP2C19 inhib 12.4, CYP2C9 inhib 14.7, CYP2C19 activ 0.9, Cav32 inh 0.661 and CYP2C9 activ 0.9.
Cc1cccc(NC(=O)C2CC(=O)OC23CCCCC3)c1 (configuration not stated) was read as Pyk2 oligo antag -0.55, CYP2C19 inhib 76.5*, CYP2C9 inhib 6.6, CYP2C19 activ 0.2, Cav32 inh -0.112 and CYP2C9 activ 0.9.
`CN(C)c1nc(N)nc(CSc2nnnn2-c2ccccc2)n1` gave Pyk2 oligo antag -0.19, CYP2C19 inhib 52.2*, CYP2C9 inhib 17.2, CYP2C19 activ 0.5, Cav32 inh 0.147 and CYP2C9 activ 0.8.
`O=C(Nc1cc(C(F)(F)F)ccc1-n1cncn1)c1ccc(Cl)cc1` gave Pyk2 oligo antag -0.77, CYP2C19 inhib 73.5*, CYP2C9 inhib 21.8, CYP2C19 activ 0.3, Cav32 inh -0.0357 and CYP2C9 activ 0.8.
Screening CC(C)(Oc1ccc(Cl)cc1)C(=O)N1CCN(c2ccccn2)CC1 returned Pyk2 oligo antag -0.13 and Cav32 inh -4.49*.
Screening COC(=O)CN1C(=O)Nc2ccc(Br)cc2C1c1ccccc1Cl (configuration not stated) returned Pyk2 oligo antag -1.5, CYP2C19 inhib 43.7, CYP2C9 inhib 24.9, CYP2C19 activ 0.6, Cav32 inh -3.47 and CYP2C9 activ 0.8.
`CN(c1nc(-c2ccccc2)cs1)C1CCS(=O)(=O)C1` (configuration not stated) gave Pyk2 oligo antag 0.07, CYP2C19 inhib 58.1*, CYP2C9 inhib 17.5, CYP2C19 activ 0.4, Cav32 inh 0.11 and CYP2C9 activ 0.8.
Screening C=CCn1c(SCC(=O)Nc2ccc3c(c2)OCO3)nnc1-c1ccccc1OC returned Pyk2 oligo antag 0.08, CYP2C19 inhib 83.3*, CYP2C9 inhib 89.3*, CYP2C19 activ 0.2, Cav32 inh -0.264 and CYP2C9 activ 0.1.
O=C(Cn1ncc2c3ccccc3n(Cc3ccccc3)c2c1=O)N1CCN(c2ncccn2)CC1 was read as Pyk2 oligo antag -0.44, CYP2C19 inhib 98.3*, CYP2C9 inhib 76.9*, CYP2C19 activ 0, Cav32 inh -1.36 and CYP2C9 activ 0.2.

Screens as filed in PubChem.
